Screening data from PubChem.
Many of the other results were omitted from the sample, so hits are more common in it than they were.
CBX7 AlphaScr = blocks human CBX7 binding to H3K27me3 peptide | 1.1% of 66,000 active | AlphaScreen His6-CBX7 / biotin-H3K27me3 peptide binding; active compounds read low | O95931 | normalised signal (fraction of DMSO) (test concentration not listed); in the data active means normalised signal below about 0.5
An asterisk follows results filed as active.

SMILES	CBX7 AlphaScr
Cc1ccc(-n2nnnc2C2(NCCc3c(C)[nH]c4c(Cl)c(Cl)ccc34)CCCCC2)cc1	0.73
CCOC(=O)c1c(C)n(C2CCCCC2)c2cc(Br)c(O)cc12	0.92
CCOC(=O)C1(c2ccccc2)CCN(CC(=O)Nc2cc(Cl)ccc2OC)CC1	1
Cc1ccccc1-n1c(/C=C/c2c[nH]c3ccccc23)nc2ccccc2c1=O	1.1
CNc1ccc(C)cc1C(=O)c1cccc(Br)c1	0.42*
Cc1cc(C)cc(NC(=O)CN2CC(c3ccccc3)CC2=O)c1 (stereo not drawn)	1
COc1ccc2[nH]c(C)c(CCNCc3ccc(C#N)cc3)c2c1	0.26*
COCCNC(=O)CN1C(=O)C(C)N=C(c2ccccc2)c2ccccc21 (stereo not drawn)	1.1
CCOc1ccc(CN(CCc2ccc3c(c2)OCO3)Cc2ccccc2)cc1	1.1
CCOc1cc(CNCCc2c(C)[nH]c3ccc(OC)cc23)ccc1OC	0.72
CC1N=C(c2ccccc2F)c2cc(Cl)ccc2N(CC(=O)Nc2ccc(N(C)C)cc2)C1=O (stereo not drawn)	0.27*
COc1ccc(F)c(CNCCc2c(C)[nH]c3ccc(OC)cc23)c1	0.37*
COc1ccc(CCNCc2cccnc2)cc1OC	0.91
O=C(Cc1ccc(-n2c(=O)[nH]c3ccsc3c2=O)cc1)N1CCN(Cc2ccc3c(c2)OCO3)CC1	1.1
O=C(c1ccccc1)c1cc(Br)ccc1NC(=O)c1c(F)cccc1F	1.1
CNc1ccc(Br)cc1C(=O)c1ccccc1Cl	1.1
CCC(C)C1N=C(c2ccccc2)c2cc(Cl)ccc2N(CC(=O)NCCC(C)C)C1=O (stereo not drawn)	0.98
O=C1CSC(c2ccc(Cl)cc2)c2c(-c3ccccc3)nn(-c3ccccc3)c2N1 (stereo not drawn)	0.92
CCOc1ccccc1CN(CCc1ccc2c(c1)OCO2)Cc1ccc(F)c(F)c1	0.47*
COc1ccc2[nH]c(C)c(CCNCc3cccnc3)c2c1	1.1
CCn1c(SCC(=O)Nc2ccc(Cl)cc2C(=O)c2ccccc2)nnc1-c1ccncc1	0.69
O=C(CN1C(=O)CN=C(c2ccccc2)c2cc(Br)ccc21)NC1CCCCC1	0.92
CCc1ccc(NC(=O)CN2C(=O)CN=C(c3ccccc3)c3ccccc32)cc1	1.1
C#CCN1CCC2=C(C1)c1c(O)cc(C(C)C(C)CCCCC)cc1OC2(C)C (stereo not drawn)	0.65
CC1N=C(c2ccccc2)c2ccccc2N(Cc2cccc(Cl)c2)C1=O (stereo not drawn)	0.97
